In all, about 7,700 compounds went through this assay and about 15 (0.2%) were called active. Not shown: some 6% with an inconclusive outcome. The sample as a whole holds a higher share of actives than the screen did. Unmarked numbers belong to inactive results.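 How the source made its calls: active means more than half of replicate wells with inhibition above about 18% (limit read from the data, passing the limit was not always enough); inconclusive means exactly half of replicate wells above that limit; inactive means fewer than half of replicates above it.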

The target in the assay is Regulator of chromosome condensation (Homo sapiens) + GTP-binding nuclear protein Ran (Homo sapiens) + Importin subunit beta-1 (Homo sapiens) (UniProt P18754+P62826+Q14974). The experiment in a line: inhibitors of Ran–importin-beta complex formation, primary screen, biochemical, CFP-Ran/YFP-importin-beta FRET, RCC1, cell-free (AID 434961).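 Further: 0% = DMSO wells and 100% inhibition = RanGDP control wells on each plate.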 As to conditions: active compounds read high, concentration not given here.
By inhibition is commonly meant the drop in the measured response relative to a control, in per cent. As for `C[C@@H]1CCCCO[C@@H](CN(C)C(=O)CCC(F)(F)F)[C@H](C)CN([C@@H](C)CO)C(=O)c2cc(NS(=O)(=O)c3ccccc3)ccc2O1`, the inhibition is -3.22%.

Regarding `Cc1noc(C)c1NC(=O)N(C)C[C@@H]1Oc2ccc(N(C)C)cc2CC(=O)N([C@H](C)CO)C[C@@H]1C`, the inhibition is 1.55%.

For the compound `C[C@H]1CN([C@@H](C)CO)C(=O)c2cccc(NC(=O)c3ccc(-c4nccs4)cc3)c2O[C@H]1CN(C)C(=O)Nc1ccccc1`, the inhibition was 18.7% (active).

Take `CNC[C@@H]1Oc2ccc(NC(=O)CCC(F)(F)F)cc2C(=O)N([C@@H](C)CO)C[C@H]1C`: the inhibition is 2.65%.

As to `C[C@H]1CN([C@@H](C)CO)C(=O)c2cccc(NS(=O)(=O)c3cn(C)cn3)c2O[C@H]1CN(C)C`, the inhibition was 31% (active).

For `C[C@@H]1CCCCO[C@H](CN(C)Cc2ccc3c(c2)OCO3)[C@@H](C)CN([C@H](C)CO)C(=O)c2cc(NC(=O)CCCN(C)C)ccc2O1`, the inhibition was 20.5% (active).

For `Cc1noc(C)c1NC(=O)N(C)C[C@@H]1Oc2ccc(NC(=O)Nc3cccc4ccccc34)cc2C(=O)N([C@H](C)CO)C[C@H]1C`, the inhibition is -0.0777%.

Turning to `COc1ccc(CN(C)C[C@H]2Oc3ccc(NC(=O)Cc4cn(C)c5ccccc45)cc3C(=O)N([C@H](C)CO)C[C@H]2C)cc1`, the inhibition is -2.11%.

On to `CNC[C@H]1OCCCC[C@@H](C)Oc2ccc(N)cc2C(=O)N([C@H](C)CO)C[C@@H]1C`, for which the inhibition is 7.03%.

On to `C[C@@H]1CN([C@@H](C)CO)C(=O)Cc2cc(NC(=O)Nc3ccc4c(c3)OCO4)ccc2O[C@@H]1CN(C)CC1CC1`, for which the inhibition was 2.45%.

For the compound `CNC[C@@H]1Oc2ccc(NC(=O)Nc3ccc4c(c3)OCO4)cc2CC(=O)N([C@@H](C)CO)C[C@@H]1C`, the inhibition was -0.999%.

On to `C[C@@H]1CN([C@@H](C)CO)C(=O)c2cc(NC(=O)Nc3ccc4c(c3)OCO4)ccc2O[C@@H]1CN(C)Cc1ccc(C(=O)O)cc1`, for which the inhibition is -3.71%.

On to `C[C@@H]1CN([C@H](C)CO)C(=O)c2cccc(NC(=O)c3ccc(-c4nccs4)cc3)c2O[C@@H]1CN(C)CC1CC1`, for which the inhibition was 29.6% (active).

For the compound `C[C@H](CO)N1C[C@H](C)[C@@H](CN(C)Cc2ccncc2)Oc2c(NS(C)(=O)=O)cccc2C1=O`, the inhibition is 29.9% (active).

Regarding `C[C@H](CO)N1C[C@H](C)[C@H](CN(C)C(=O)Nc2ccccc2)Oc2c(NC(=O)c3ccc(-c4nccs4)cc3)cccc2C1=O`, the inhibition was -2.67%.

On to `Cc1noc(C)c1NC(=O)Nc1ccc2c(c1)CC(=O)N([C@H](C)CO)C[C@@H](C)[C@H](CN(C)S(=O)(=O)c1ccccc1)O2`, for which the inhibition was 0.923%.

Take `C[C@H]1CN([C@@H](C)CO)C(=O)Cc2cc(NC(=O)Cc3ccccc3)ccc2O[C@@H]1CN(C)S(=O)(=O)c1cccs1`: the inhibition was -0.944%.

Take `C[C@H]1CCCCO[C@@H](CN(C)C(=O)Cc2ccccc2)[C@@H](C)CN([C@@H](C)CO)C(=O)c2cc(NS(C)(=O)=O)ccc2O1`: the inhibition is 3.79%.

`C[C@H](CO)N1C[C@H](C)[C@@H](CN(C)Cc2ccc(C(=O)O)cc2)Oc2ccc(NC(=O)NC3CCCCC3)cc2C1=O`: the inhibition was -0.0517%.

For the compound `C[C@@H]1CN([C@@H](C)CO)C(=O)c2cc(NS(C)(=O)=O)ccc2O[C@@H](C)CCCCO[C@@H]1CN(C)C(=O)Cc1ccccc1`, the inhibition was -3.41%.

For the compound `C[C@@H]1CN([C@@H](C)CO)C(=O)c2cc(NS(C)(=O)=O)ccc2O[C@@H](C)CCCCO[C@H]1CN(C)C(=O)Cc1ccccc1`, the inhibition was 20.6% (active).

As to `Cc1noc(C)c1NC(=O)Nc1ccc2c(c1)CC(=O)N([C@H](C)CO)C[C@@H](C)[C@@H](CN(C)C(=O)NC(C)C)O2`, the inhibition was 0.926%.

As for `C[C@@H]1CN([C@H](C)CO)C(=O)c2cc(NS(=O)(=O)c3cn(C)cn3)ccc2O[C@H]1CN(C)C(=O)Nc1ccc(F)cc1`, the inhibition was 9.51%.

Turning to `C[C@@H]1CN([C@H](C)CO)C(=O)c2cc(NC(=O)Cc3ccccc3)ccc2O[C@@H]1CN(C)C(=O)NC1CCCCC1`, the inhibition was 1.32%.

Turning to `C[C@H](CO)N1C[C@H](C)[C@H](CN(C)Cc2ccc(Cl)c(Cl)c2)Oc2c(NS(=O)(=O)c3cn(C)cn3)cccc2C1=O`, the inhibition was -0.00607%.

On to `C[C@@H]1CN([C@@H](C)CO)C(=O)c2cccc(NS(C)(=O)=O)c2O[C@H]1CN(C)S(=O)(=O)c1cn(C)cn1`, for which the inhibition was 0.88%.

For `CC(C)NC(=O)N(C)C[C@@H]1Oc2c(NC(=O)C3CCOCC3)cccc2C(=O)N([C@H](C)CO)C[C@H]1C`, the inhibition is -0.0599%.

For `C[C@H](CO)N1C[C@H](C)[C@@H](CN(C)S(=O)(=O)c2ccccc2)Oc2ccc(NC(=O)NC3CCCCC3)cc2C1=O`, the inhibition is 3.44%.

As to `COC(=O)N(C)C[C@H]1OCc2cn(nn2)CCCC(=O)N([C@@H](C)CO)C[C@H]1C`, the inhibition is 18.2% (active).

For the compound `Cc1ccc(S(=O)(=O)Nc2ccc3c(c2)CC(=O)N([C@H](C)CO)C[C@H](C)[C@@H](CN(C)Cc2ccncc2)O3)cc1`, the inhibition was 0.0587%.

As for `C[C@@H]1CN([C@@H](C)CO)C(=O)c2cccc(NC(=O)Nc3ccc(C(F)(F)F)cc3)c2O[C@H]1CN(C)C(=O)Nc1ccc(F)cc1`, the inhibition was 1.42%.

For the compound `C[C@H](CO)N1C[C@H](C)[C@@H](CN(C)S(=O)(=O)c2cccs2)Oc2ccc(NC(=O)Cc3ccccc3)cc2CC1=O`, the inhibition was 19.8% (active).

`C[C@H]1CN([C@@H](C)CO)C(=O)c2cccc(NS(=O)(=O)c3ccc(Cl)cc3)c2O[C@@H]1CN(C)C(=O)Nc1ccc(F)cc1`: the inhibition is 0.723%.

Regarding `C[C@@H]1CCCCO[C@H](CN(C)Cc2ccncc2)[C@H](C)CN([C@H](C)CO)C(=O)c2cc(NC(=O)c3ccncc3)ccc2O1`, the inhibition was -0.929%.

For the compound `COc1ccc(S(=O)(=O)Nc2ccc3c(c2)CC(=O)N([C@H](C)CO)C[C@H](C)[C@H](CN(C)S(=O)(=O)c2cn(C)cn2)O3)cc1`, the inhibition was 5.44%.

Regarding `C[C@@H]1CN([C@H](C)CO)C(=O)c2cccc(NC(=O)c3ccc(-c4nccs4)cc3)c2O[C@@H]1CN(C)C(=O)Nc1ccccc1`, the inhibition was -1.55%.

Turning to `COc1ccc(S(=O)(=O)N(C)C[C@H]2Oc3c(NC(=O)C4CC4)cccc3C(=O)N([C@@H](C)CO)C[C@@H]2C)cc1`, the inhibition is -1.54%.

With `C[C@H]1CN([C@@H](C)CO)C(=O)c2cccc(NS(=O)(=O)c3cccs3)c2O[C@H]1CN(C)Cc1ccc(C(=O)O)cc1`, the inhibition was -1.12%.

Regarding `C[C@@H]1CN([C@@H](C)CO)C(=O)c2cc(NS(=O)(=O)c3ccccc3)ccc2O[C@@H](C)CCCCO[C@H]1CN(C)Cc1ccncc1`, the inhibition was -2.17%.

As for `C[C@@H]1CCCCO[C@@H](CN(C)S(=O)(=O)c2ccccc2)[C@@H](C)CN([C@@H](C)CO)C(=O)c2cc(NS(C)(=O)=O)ccc2O1`, the inhibition was 1.15%.

As to `COc1ccc(CN(C)C[C@@H]2Oc3ccc(NC(=O)Nc4ccc(C(F)(F)F)cc4)cc3CC(=O)N([C@H](C)CO)C[C@@H]2C)cc1`, the inhibition was 1.78%.

On to `COc1ccc(CN(C)C[C@H]2Oc3ccc(NC(=O)Nc4ccc(C(F)(F)F)cc4)cc3C(=O)N([C@@H](C)CO)C[C@H]2C)cc1`, for which the inhibition is 31.1% (active).

For `C[C@@H]1CCCCO[C@@H](CN(C)S(=O)(=O)c2cccs2)[C@H](C)CN([C@H](C)CO)C(=O)c2cc(NS(C)(=O)=O)ccc2O1`, the inhibition was -1.23%.

Regarding `C[C@H]1CN([C@@H](C)CO)C(=O)c2cc(NC(=O)C3CC3)ccc2O[C@@H]1CN(C)Cc1ccc(Cl)c(Cl)c1`, the inhibition was -5.2%.

As to `CC(C)NC(=O)N(C)C[C@H]1OCCCC[C@H](C)Oc2ccc(NC(=O)CCCN(C)C)cc2C(=O)N([C@H](C)CO)C[C@@H]1C`, the inhibition was -1.47%.

Turning to `C[C@@H]1CCCCO[C@@H](CN(C)Cc2ccncc2)[C@H](C)CN([C@@H](C)CO)C(=O)c2cc(NS(C)(=O)=O)ccc2O1`, the inhibition was -2.5%.

As to `Cc1noc(C)c1S(=O)(=O)Nc1cccc2c1O[C@H](CN(C)Cc1ccc3c(c1)OCO3)[C@H](C)CN([C@H](C)CO)C2=O`, the inhibition was -8.22%.

Consider `C[C@H]1CN([C@@H](C)CO)C(=O)c2cccc(NS(C)(=O)=O)c2O[C@H]1CN(C)Cc1ccncc1`, for which the inhibition was 7.75%.

For `CC(C)NC(=O)Nc1ccc2c(c1)C(=O)N([C@@H](C)CO)C[C@@H](C)[C@H](CN(C)S(=O)(=O)c1cccs1)OCCCC[C@H](C)O2`, the inhibition was 3.77%.

As for `C[C@@H]1CCCCO[C@@H](CN(C)C(=O)CCC(F)(F)F)[C@@H](C)CN([C@@H](C)CO)C(=O)c2cc(NC(=O)CCC(F)(F)F)ccc2O1`, the inhibition was 17.9% (active).

On to `Cc1noc(C)c1S(=O)(=O)Nc1ccc2c(c1)CC(=O)N([C@H](C)CO)C[C@@H](C)[C@@H](CN(C)C(=O)NC(C)C)O2`, for which the inhibition was -4.94%.

On to `Cc1noc(C)c1NC(=O)Nc1ccc2c(c1)C(=O)N([C@H](C)CO)C[C@H](C)[C@@H](CN(C)C(=O)Nc1c(C)noc1C)OCCCC[C@@H](C)O2`, for which the inhibition is 0.0737%.

For `Cc1cc(C(=O)Nc2cccc3c2O[C@@H](CN(C)CC2CC2)[C@@H](C)CN([C@@H](C)CO)C3=O)n(C)n1`, the inhibition is -1.14%.

Take `Cc1noc(C)c1NC(=O)Nc1ccc2c(c1)C(=O)N([C@H](C)CO)C[C@@H](C)[C@@H](CN(C)C(=O)Nc1c(C)noc1C)OCCCC[C@@H](C)O2`: the inhibition is 20.4% (active).

In the case of `Cc1noc(C)c1S(=O)(=O)N(C)C[C@@H]1Oc2ccc(NC(=O)C3CCCCC3)cc2CC(=O)N([C@@H](C)CO)C[C@@H]1C`, the inhibition was -3.61%.

Take `C[C@@H]1CCCCO[C@H](CN(C)C)[C@H](C)CN([C@H](C)CO)C(=O)c2cc(NC(=O)Nc3ccc4c(c3)OCO4)ccc2O1`: the inhibition is 7.53%.

`C[C@@H]1CCCCO[C@H](CN(C)C(=O)Nc2ccccc2)[C@@H](C)CN([C@@H](C)CO)C(=O)c2cc(NC(=O)CCCN(C)C)ccc2O1`: the inhibition is -3.05%.

(Values after PubChem BioAssay AID434961 (Broad Institute, 2010).)
